# Sampled rows, rich in hits. Any-hit rate of the full collection: about 1.4%.
# EPAC2 antagonist: EPAC2 (human) antagonism; Q8WZA2; 360,000 compounds, 0.18% hits; EPAC2 GEF exchange of Rap1B-BODIPY-GDP, fluorescence; Potency, µM (series often up to 114 µM), for inactives: at the top dose activity, negative = inhibition, usual class: inhibitors; note: potency is the fitted concentration of half-maximal effect; % is set by controls: 0 for no effect and ±100 for the full control effect; nearly all actives have a fitted effect of over 45% in size
# EPAC1 antagonist: blocks human EPAC1 exchange factor. O95398. EPAC1 GEF assay, Rap1b-BODIPY-GDP exchange fluorescence. Potency, µM (highest dose often 115 µM), for inactives: top-dose activity change, negative = inhibition, usual class: inhibitors. 360,000 compounds, 0.14% hits;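 note: potency is the fitted concentration of half-maximal effect; plate controls were vehicle for no effect and positive control for full effect; nearly all actives have a fitted effect of over 50% in size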
# EPAC1 agonist: EPAC1 (human) agonism. AID 720707. Potency, µM (top dose mostly 154 µM), without a hit: at the top dose activation, most hits filed as activators. 360,000 compounds, 0.073% hits. O95398. EPAC1 agonist qHTS, biochemical assay; response scale: 100% = response to 6.5 mM cAMP; note: potency is the fitted concentration of half-maximal effect; nearly all actives have a fitted effect of over 60% in size
#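 Normalized to 6.5 mM cAMP, activity reflects EPAC1-catalysed release of BODIPY-GDP from Rap1B, followed kinetically over 30 min at 480 nm excitation, 540 nm emission. Reaction contained 100 nM EPAC1, 250 nM Rap1B-BODIPY-GDP, 50 uM GDP.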
# hERG WT inh: blocks the wildtype human KCNH2 potassium channel; Q12809; U2OS, BacMam KCNH2, thallium flux FluxOr; stronger effect = lower value; activity change, % at 1.84 µM; 340,000 compounds, 0.37% hits; AID 720551;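 active = maximum activity change below -70%; inconclusive = maximum activity change between -70% and -50%; inactive = maximum activity change above -50%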; note: % is set by controls: 0 for no effect and ±100 for the full control effect
# Target sequence (Q12809 whole entry, looked up): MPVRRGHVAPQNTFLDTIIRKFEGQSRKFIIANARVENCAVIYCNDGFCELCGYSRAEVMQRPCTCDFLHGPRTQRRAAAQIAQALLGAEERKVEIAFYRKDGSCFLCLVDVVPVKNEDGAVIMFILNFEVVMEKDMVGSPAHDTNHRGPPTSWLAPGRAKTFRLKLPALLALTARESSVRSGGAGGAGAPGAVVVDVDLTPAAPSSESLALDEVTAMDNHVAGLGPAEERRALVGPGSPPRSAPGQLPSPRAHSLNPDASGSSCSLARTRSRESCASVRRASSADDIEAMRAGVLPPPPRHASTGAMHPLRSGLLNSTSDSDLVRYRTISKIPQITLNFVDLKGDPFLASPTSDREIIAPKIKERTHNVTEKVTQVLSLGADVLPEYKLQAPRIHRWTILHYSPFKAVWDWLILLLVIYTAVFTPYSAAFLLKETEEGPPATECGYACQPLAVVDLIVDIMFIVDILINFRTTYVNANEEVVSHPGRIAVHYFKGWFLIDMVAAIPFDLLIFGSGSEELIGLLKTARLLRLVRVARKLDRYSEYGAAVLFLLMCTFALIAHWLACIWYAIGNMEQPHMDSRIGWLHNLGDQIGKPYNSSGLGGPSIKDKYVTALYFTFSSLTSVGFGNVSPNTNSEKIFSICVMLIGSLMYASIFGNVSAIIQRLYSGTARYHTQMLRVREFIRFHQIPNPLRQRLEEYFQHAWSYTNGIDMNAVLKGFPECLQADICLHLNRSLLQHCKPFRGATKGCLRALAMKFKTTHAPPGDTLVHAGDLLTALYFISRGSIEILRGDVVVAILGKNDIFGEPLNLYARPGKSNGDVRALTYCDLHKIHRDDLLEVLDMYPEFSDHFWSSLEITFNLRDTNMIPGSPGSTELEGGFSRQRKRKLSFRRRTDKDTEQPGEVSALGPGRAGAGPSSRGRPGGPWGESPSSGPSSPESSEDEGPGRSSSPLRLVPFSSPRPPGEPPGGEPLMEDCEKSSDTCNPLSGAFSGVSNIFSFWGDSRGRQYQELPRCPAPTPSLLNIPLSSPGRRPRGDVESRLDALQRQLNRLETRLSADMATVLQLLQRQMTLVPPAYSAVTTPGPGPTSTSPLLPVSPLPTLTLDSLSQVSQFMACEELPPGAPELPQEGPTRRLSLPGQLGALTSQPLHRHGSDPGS
#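 U2OS cells transduced with wild-type KCNH2 virus are loaded with FluxOr dye for 45 min, and thallium flux is measured in kinetic reads before and after stimulation buffer. Rate constants are normalized to DMSO controls.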
# EPAC2 ag: EPAC2 (human) agonism. EPAC2 activation, biochemical qHTS; response scale: 100% = 6.5 mM cAMP response. Potency, µM (doses to about 154 µM), for the others: at the highest dose activation, actives largely listed as activators. AID 720711. Q8WZA2. 360,000 compounds, 0.079% hits; note: potency is the fitted concentration of half-maximal effect; nearly all actives have a fitted effect of over 50% in size
#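 qHTS, titration series. 100 nM EPAC2 / 250 nM Rap1B-BODIPY-GDP / 50 uM GDP; RT; ex 480/em 540 nm, 5-min reads to 30 min. Norm. to 6.5 mM cAMP = activation.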
# KCNH2 3.1 block: KCNH2 3.1 (human) potassium channel inhibition; activity change, % (tested at about 1.8 µM); U2OS KCNH2 3.1, thallium flux FluxOr; stronger effect = lower value; 340,000 compounds, 0.95% hits;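 active = maximum activity change below -70%; inconclusive = maximum activity change from -70% to -50%; inactive = maximum activity change above -50%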;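 note: thallium influx rate constant from kinetic fluorescence after stimulation buffer; % is set by controls: 0 for no effect and ±100 for the full control effect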
#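 We transduce U2OS cells with the mutant 3.1 virus, culture them overnight, load FluxOr with Red40 quencher for 45 min, then add stimulation buffer and read kinetically for 2 min to derive a normalized rate constant.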
# * hit, by the source's call; i = inactive; ? = inconclusive; · = no result given. Unless noted, calls come from the whole dose curve; as a rule, active = well fitted curve in the direction sought with a large enough effect; inconclusive = small, poorly fitted or top-dose-only effect, or another doubt; inactive = no such curve, though single readings can be large; an effect the other way counts as inactive or inconclusive.
SMILES,EPAC2 antagonist,EPAC1 antagonist,EPAC1 agonist,hERG WT inh,EPAC2 ag,KCNH2 3.1 block
CCC(C(=O)NC1CCCC1)n1c(-c2cc3ccccc3[nH]2)nc2ccccc21 (stereo not given),3.6%,-6.4%,6.7%,·,4.4%,·
O=C(NNC(=O)c1ccccc1[N+](=O)[O-])c1csc(N2CCOCC2)n1,6.2%,-2.5%,2.7%,14.4,-3.5%,12.0
CC1(C(=O)Nc2ccc(Cl)c(Cl)c2)CCN1C(=O)C1CCCCC1 (stereo not given),1.2%,-2.0%,0.9%,·,14.6%,·
COc1ccc(NS(=O)(=O)N2CCCCC2)cc1,2.1%,-14.4%,-3.1%,0.7,4.0%,18.9
O=c1ccc2cccc([N+](=O)[O-])c2[nH]1,-2.3%,-10.7%,-14.3%,·,1.5%,·
Cc1c(Br)c(O)c(Br)c(O)c1/C=N/n1c(-c2ccccc2)n[nH]c1=S,-12.9%,56.2µM*,4.2%,10.3,9.1%,3.0
O=C(C1CCCO1)N1CCN(Cc2c(O)ccc3ccccc23)CC1 (stereo not given),-1.2%,5.3%,-1.1%,-14.0,-5.3%,-94.9*
O=C(CCCn1c(=S)[nH]c2ccsc2c1=O)NCc1ccco1,2.0%,5.3%,-5.6%,-17.2,1.3%,-9.1
CCN1C(=O)CC(Sc2ccccc2C(=O)O)C1=O (stereo not given),-2.9%,-4.3%,1.3%,-18.8,0.9%,-104.2*
COc1cc2c(cc1OC)C(C(=O)Nc1ccc(F)c(Cl)c1)CC(=O)N2 (stereo not given),-2.8%,-13.9%,7.8%,2.1,3.0%,-110.2*
O=C(OCc1ccccc1Cl)c1cc([N+](=O)[O-])ccc1N1CCOCC1,-8.0%,-11.9%,10.9%,-8.7,17.7%,-23.4
O=C(CN1C(=O)COc2ccc(S(=O)(=O)N3CCCC3)cc21)Nc1cccc(F)c1,-1.3%,3.3%,-2.3%,12.3,-4.1%,-115.6*
O=C(c1ccc2c(c1)OCO2)C1CCCN(Cc2cc(F)ccc2-n2cccn2)C1 (stereo not given),-0.3%,3.8%,3.1%,-14.6,-2.8%,-72.0*
C[N+](C)(C)CCC(=O)N1C/C(=C/c2ccccc2)C(=O)/C(=C\c2ccccc2)C1,9.6%,11.2%,-3.8%,-4.8,7.2%,·
CCOc1ccc2c(c1)c(=O)c(S(=O)(=O)c1ccc(CC)cc1)cn2C,-9.2%,-10.0%,-8.5%,-8.1,2.3%,6.1
CCOC(CNC(=O)CN1C(=O)COc2ccc(S(=O)(=O)N3CCCC3)cc21)OCC,1.3%,19.1%,-1.6%,-5.5,-2.0%,5.8
O=C1C=CC(=O)c2c(O)c(N3CCN(CCO)CC3)c(Cl)c(O)c21,?,14.1µM*,-0.9%,-19.1,0.1%,-4.9
CCN(CC)c1ccc(C(=O)NNC(=O)CNC(=O)c2ccco2)cc1,12.1%,9.0%,-2.2%,-1.7,7.1%,-15.7
O=C(CCc1ccccc1F)N1CCN(c2ccc(C(F)(F)F)cn2)CC1,-3.9%,-17.2%,-16.7%,6.1,10.4%,5.3
Nc1nc2ccccc2n1CCOc1ccc(Br)cc1,-5.3%,-2.8%,-7.4%,10.3,-4.0%,-91.1*
Cc1ccc(-c2ccc(CCC(=O)O)n2-c2ccc(O)cc2)cc1,-10.9%,-19.5%,4.0%,6.3,11.3%,8.8
COCCCNc1c2c3c(cccc3[nH]c1=O)C(=O)c1ccccc1-2,i,i,100µM*,-10.3,100µM*,-33.1
Cc1ccc2nc(N3C(=O)C(O)=C(C(=O)c4ccc(C)o4)C3c3cccc(O)c3)sc2c1 (stereo not given),6.9%,50.1µM*,-13.5%,7.1,-7.1%,16.4
CN1c2ccccc2C(C)(C)C12C=Nc1c(cc(N3CCOCC3)c3ccccc13)O2 (stereo not given),-25.2%,89.1µM*,10.1%,6.5,4.4%,-4.5
N#CC1=C(N)SC(N)=C(C#N)C1c1cccc(Oc2ccccc2)c1,50.1µM*,-7.6%,17.5%,-10.2,5.6%,7.9
SMILES,EPAC2 antagonist,EPAC1 antagonist,EPAC1 agonist,hERG WT inh,EPAC2 ag,KCNH2 3.1 block
O=C(COc1ccc2ccccc2c1)Nc1cccc(C(=O)Nc2ccccc2C(=O)O)c1,-12.5%,44.7µM*,-9.5%,-1.9,-9.7%,-17.9
COc1ccc(C(=O)Oc2cc3c4c(c2)C(C)=CC(C)(C)N4C(=O)C3=O)cc1OC,-10.1%,-8.3%,0.7%,15.9,-6.7%,-71.7*
Cc1ccc(-n2nc(C(=O)N3CCOCC3)cc2-c2ccc(Cl)cc2)cc1,-10.8%,0.7%,5.9%,-32.4,4.5%,?
Cc1ccc(NC(=O)CSCC(=O)OC(C)C(=O)Nc2ccc(S(N)(=O)=O)cc2)c(C)c1 (stereo not given),2.7%,1.5%,-3.3%,0.8,0.7%,-13.9
COC(=O)c1c(NC(=O)Cn2nc(C(F)F)cc2C(F)F)sc(C)c1C,-27.5%,-27.1%,9.9%,-11.4,-2.8%,-75.5*
COc1cc(CNCCc2c[nH]c3ccccc23)ccc1OCc1ccc(F)cc1,3.7%,-1.5%,1.7%,-20.4,2.9%,-87.7*
Cc1cc(C)cc(C(=O)N(CCc2ccccc2)C2CC3CCC(C2)N3C)c1 (stereo not given),-0.4%,-4.8%,5.5%,-8.2,3.9%,-87.8*
O=C(/C=C/NCc1cccnc1)c1ccc(-c2ccccc2)cc1,-1.8%,-11.6%,-0.9%,2.3,-0.1%,3.1
O=C(CN1CCCCC1)N/N=C/c1ccccc1OCc1ccccc1,-0.1%,11.5%,-0.5%,1.8,10.3%,-80.9*
COc1ccc(NC(=O)COc2ccc(/C=N/NC(=O)c3cccnc3)cc2OC)cc1,3.2%,-2.5%,-6.1%,-0.8,-2.7%,5.4
COCCNc1nc(NCc2ccc(NC(C)=O)cc2)c2sc(-c3ccccc3)cc2n1,11.2%,-25.4%,6.8%,·,10.0%,·
O=C(COC(=O)c1ccc(Cl)nc1)c1ccc2c(c1)OCCO2,6.2%,13.3%,-7.3%,-106.5*,9.2%,13.2
COCCCNC1=C(Cl)C(=O)c2ccccc2C1=O,-21.4%,-3.8%,-2.2%,-11.5,1.7%,-8.5
CN(C(=O)c1ccccc1C(=O)OCC(=O)c1ccc(Br)cc1)c1ccccc1,-12.9%,-16.7%,21.4%,-12.7,15.3%,-0.9
Cc1cc2ccccn2c1C(=O)c1ccccc1Br,12.6µM*,0.9%,5.2%,-3.7,20.9%,36.3
Nc1nc(CN2CCCCCC2)nc(Nc2ccc(F)cc2)n1,-2.3%,-18.0%,0.0%,28.1,-6.8%,-72.5*
CC(=O)Nc1ccc(S(=O)(=O)NCC2CCC(C(=O)NCc3ccccc3)CC2)cc1 (stereo not given),-3.9%,-8.6%,3.7%,·,3.7%,-4.2
